Assay [1] is described as follows: NCI Yeast Anticancer Drug Screen. Data for the rad50 strain (AID 155).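 Further: 0% = growth of vehicle-only cultures of the same strain.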 The settings on record: S. cerevisiae rad50 strain growth inhibition, stronger effect = higher value. The method, boiled down:
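Cells are treated with compound, grown, and their growth is then scored against vehicle-only cultures of the same repair-deficient yeast strain.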

Assay [2] in a line: NCI Yeast Anticancer Drug Screen. Data for the mec2-1 strain (AID 157). The conditions noted are these: S. cerevisiae mec2-1 strain, stronger effect = higher value. An outline of the steps:
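Mutant yeast (mec2-1) grown with compound; growth inhibition relative to vehicle control reported.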

Assay [3] is described as follows: NCI Yeast Anticancer Drug Screen. Data for the sgs1 mgt1 strain (AID 161).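 Further: 0% = growth of cultures given vehicle only.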 The settings on record: S. cerevisiae sgs1 mgt1 strain, stronger effect = higher value. The method, boiled down: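 Growth of a repair-deficient yeast mutant was monitored after compound treatment and expressed as inhibition relative to vehicle-treated cultures.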
Assay [4] is described as follows: NCI Yeast Anticancer Drug Screen. Data for the cln2 rad14 strain (AID 165).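 Further: 0% = growth equal to vehicle treated cultures.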 The settings on record: S. cerevisiae cln2 rad14 strain, stronger effect = higher value. The method, boiled down:
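Readout is yeast growth inhibition versus vehicle-treated controls, using a strain with cln2 and rad14 alterations exposed to compound.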

The nature of assay [5]: NCI Yeast Anticancer Drug Screen. Data for the bub3 strain (AID 167). The conditions noted are these: S. cerevisiae bub3 mutant strain, stronger effect = higher value. An outline of the steps:
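Part of a panel of yeast mutants defective in DNA damage repair or cell cycle regulation. Each strain is grown with compound, and inhibition is calculated relative to solvent-treated cultures.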

Assay [6] is described as follows: NCI Yeast Anticancer Drug Screen. Data for the mlh1 rad18 strain (AID 175). The settings on record: S. cerevisiae mlh1 rad18 strain growth inhibition, stronger effect = higher value. An outline of the steps:
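Genetically defined yeast (DNA repair-deficient) exposed to compounds; growth inhibition determined relative to vehicle.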

[7] abbreviates: at 5.0 µM (retest, dose inferred, filed as 0.5).
The mark [8] stands for this setting: at 50.0 µM (retest, dose inferred, filed as 5.0).

Each structure is given as a SMILES string. “And” between values parts separate entries of the source, which are not always exact repeats. Equal entries are not always repeated. This is part of a sample that, as a whole, favours compounds with a hit. Of some 79,000 tested, about 15% had one in any assay. The source holds several records for some structures; these can differ, active in one and inactive in another. The source made the active and inactive calls. No stated cut-off is given here; in the data, active means growth inhibition above about 70%; inactive means the rest.

On to `CC[N+](C)(CC)CCNC(=O)C(O)(c1ccccc1)c1ccccc1`, for which the growth inhibition in assay [1] (setting [7]) was -8% (inactive); in assay [1] (setting [8]), 40% (inactive); in assay [1] (at 50.0 µM) it was 92.7% (active); in assay [2] (setting [7]) it was -13% (inactive); in assay [2] (setting [8]), 52% (inactive); in assay [2] (at 50.0 µM), 95.5% (active). The growth inhibition in assay [3] (setting [7]) was -6% (inactive); in assay [3] (setting [8]), 36% (inactive); in assay [3] (at 50.0 µM), 96.5% (active); in assay [4] (setting [7]), -2% (inactive); in assay [4] (setting [8]), 35% (inactive); in assay [4] (at 50.0 µM) it was 93.2% (active). The growth inhibition in assay [5] (setting [7]) is -5% (inactive); in assay [5] (setting [8]), 23% (inactive); in assay [5] (at 50.0 µM), 95.1% (active); in assay [6] (setting [7]), -1% (inactive); in assay [6] (setting [8]), 40% (inactive); in assay [6] (at 50.0 µM) it was 94.4% (active).
For `CC(C)(C)C[CH2][Hg][Cl]`, the growth inhibition is 99% (active) in assay [1] (setting [7]); 99% (active) in assay [1] (setting [8]); 99.2% (active) in assay [1] (at 50.0 µM); 100% (active) in assay [2] (setting [7]); 99% (active) in assay [2] (setting [8]); 99.7% (active) in assay [2] (at 50.0 µM). Further, the growth inhibition in assay [3] (setting [7]) was 100% (active); in assay [3] (setting [8]) it was 100% (active); in assay [3] (at 50.0 µM), 99.5% (active); in assay [4] (setting [7]), 99% (active); in assay [4] (setting [8]) it was 100% (active); in assay [4] (at 50.0 µM), 99.5% (active). For the same molecule, the growth inhibition in assay [5] (setting [7]) was 99% (active); in assay [5] (setting [8]) it was 99% (active); in assay [5] (at 50.0 µM) it was 99.6% (active); in assay [6] (setting [7]), 100% (active); in assay [6] (setting [8]), 100% (active); in assay [6] (at 50.0 µM), 99.5% (active).
Regarding `COC1=C(C)C(=O)c2c(c(COC(N)=O)c3n2CC2C3N2C)C1=O` (centres undefined), the growth inhibition was 37% (inactive) in assay [1] (setting [7]); 65% (inactive) in assay [1] (setting [8]); 93% (active) in assay [1] (at 50.0 µM); 2% (inactive) in assay [2] (setting [7]); 52% (inactive) in assay [2] (setting [8]); 95.3% (active) in assay [2] (at 50.0 µM). The growth inhibition in assay [3] (setting [7]) was 30% (inactive); in assay [3] (setting [8]), 74% (active); in assay [3] (at 50.0 µM), 73.8% (active); in assay [4] (setting [7]), -8% (inactive); in assay [4] (setting [8]) it was 72% (active); in assay [4] (at 50.0 µM), 87.1% (active). Further, the growth inhibition in assay [5] (setting [7]) is 8% (inactive); in assay [5] (setting [8]), 27% (inactive); in assay [5] (at 50.0 µM), 78.1% (active); in assay [6] (setting [7]), 13% (inactive); in assay [6] (setting [8]), 93% (active); in assay [6] (at 50.0 µM), 96% (active).
In the case of `c1ccc2c(c1)[As]=c1ccccc1=[As]2` (centres undefined), the growth inhibition in assay [1] (setting [7]) is 65% (inactive); in assay [1] (setting [8]), 99% (active); in assay [1] (at 50.0 µM) it was 89% (active); in assay [2] (setting [7]), 95% (active); in assay [2] (setting [8]) it was 99% (active); in assay [2] (at 50.0 µM), 91.5% (active). The growth inhibition in assay [3] (setting [7]) was 58% (inactive); in assay [3] (setting [8]), 99% (active); in assay [3] (at 50.0 µM), 92% (active); in assay [4] (setting [7]), 36% (inactive); in assay [4] (setting [8]), 99% (active); in assay [4] (at 50.0 µM) it was 92.1% (active). The growth inhibition in assay [5] (setting [7]) was 91% (active); in assay [5] (setting [8]), 98% (active); in assay [5] (at 50.0 µM) it was 90.2% (active); in assay [6] (setting [7]), 72% (active); in assay [6] (setting [8]), 99% (active); in assay [6] (at 50.0 µM), 91.4% (active).
As for `O=S(=O)(CCl)C(Cl)(Cl)Cl`, the growth inhibition in assay [1] (setting [7]) was 9% (inactive) and 5% (inactive); in assay [1] (setting [8]) it was 92% (active) and 61% (inactive); in assay [1] (at 50.0 µM), 94.5% (active) and 63.5% (inactive); in assay [2] (setting [7]), 13% (inactive) and -32% (inactive); in assay [2] (setting [8]) it was 66% (inactive) and 49% (inactive); in assay [2] (at 50.0 µM), 94.6% (active) and 62.2% (inactive). For the same molecule, the growth inhibition is 4% (inactive) and 3% (inactive) in assay [3] (setting [7]); 59% (inactive) and 67% (inactive) in assay [3] (setting [8]); 97% (active) and 51.5% (inactive) in assay [3] (at 50.0 µM); -2% (inactive) and 1% (inactive) in assay [4] (setting [7]); 44% (inactive) and 36% (inactive) in assay [4] (setting [8]); 83.6% (active) and 43.4% (inactive) in assay [4] (at 50.0 µM). The growth inhibition in assay [5] (setting [7]) is 36% (inactive) and 1% (inactive); in assay [5] (setting [8]), 80% (active) and 56% (inactive); in assay [5] (at 50.0 µM) it was 92.7% (active) and 67.8% (inactive); in assay [6] (setting [7]), 5% (inactive) and 4% (inactive); in assay [6] (setting [8]) it was 86% (active) and 73% (active); in assay [6] (at 50.0 µM) it was 95.8% (active) and 69.7% (inactive).
As for `CSc1nncc(=O)[nH]1.[Hg]`, the growth inhibition in assay [1] (setting [7]) was 99% (active); in assay [1] (setting [8]) it was 99% (active); in assay [1] (at 50.0 µM) it was 99.2% (active); in assay [2] (setting [7]), 99% (active); in assay [2] (setting [8]) it was 99% (active); in assay [2] (at 50.0 µM), 99.5% (active). Further, the growth inhibition was 100% (active) in assay [3] (setting [7]); 99% (active) in assay [3] (setting [8]); 99.5% (active) in assay [3] (at 50.0 µM); 99% (active) in assay [4] (setting [7]); 99% (active) in assay [4] (setting [8]); 99.2% (active) in assay [4] (at 50.0 µM). The growth inhibition in assay [5] (setting [7]) was 99% (active); in assay [5] (setting [8]), 99% (active); in assay [5] (at 50.0 µM), 99.2% (active); in assay [6] (setting [7]), 99% (active); in assay [6] (setting [8]), 99% (active); in assay [6] (at 50.0 µM), 99.2% (active).
Regarding `CCCCCCC[CH2][Sn]([F])([F])[CH2]CCCCCCC`, the growth inhibition in assay [1] (setting [7]) was 3% (inactive); in assay [1] (setting [8]) it was -7% (inactive); in assay [1] (at 50.0 µM) it was 41% (inactive); in assay [2] (setting [7]), 12% (inactive); in assay [2] (setting [8]) it was 4% (inactive); in assay [2] (at 50.0 µM), 46.5% (inactive). Moreover, the growth inhibition in assay [3] (setting [7]) was -1% (inactive); in assay [3] (setting [8]), -2% (inactive); in assay [3] (at 50.0 µM), 7.45% (inactive); in assay [4] (setting [7]), -1% (inactive); in assay [4] (setting [8]), -5% (inactive); in assay [4] (at 50.0 µM), 19.9% (inactive). The growth inhibition is 4% (inactive) in assay [5] (setting [7]); -1% (inactive) in assay [5] (setting [8]); -5.1% (inactive) in assay [5] (at 50.0 µM); 4% (inactive) in assay [6] (setting [7]); -15% (inactive) in assay [6] (setting [8]); 40.2% (inactive) in assay [6] (at 50.0 µM).
With `O=P(CP(=O)(c1ccccc1)c1ccccc1)(c1ccccc1)c1ccccc1.[CH3][Sn]([CH3])([Cl])[Cl]`, the growth inhibition is 6% (inactive) in assay [1] (setting [7]); 27% (inactive) in assay [1] (setting [8]); 21.4% (inactive) in assay [1] (at 50.0 µM); 21% (inactive) in assay [2] (setting [7]); 9% (inactive) in assay [2] (setting [8]); 89.3% (active) in assay [2] (at 50.0 µM). Also, the growth inhibition in assay [3] (setting [7]) is 5% (inactive); in assay [3] (setting [8]), 8% (inactive); in assay [3] (at 50.0 µM), 22.9% (inactive); in assay [4] (setting [7]), 3% (inactive); in assay [4] (setting [8]) it was -12% (inactive); in assay [4] (at 50.0 µM), 8.35% (inactive). Also, the growth inhibition in assay [5] (setting [7]) is 0% (inactive); in assay [5] (setting [8]), 8% (inactive); in assay [5] (at 50.0 µM), 4.25% (inactive); in assay [6] (setting [7]) it was 2% (inactive); in assay [6] (setting [8]), 15% (inactive); in assay [6] (at 50.0 µM), 19.4% (inactive).

The values above are taken from PubChem BioAssay (NCI).
